CHO-K1 Ca PAM: nonselective calcium activators in parental CHO-K1 cells, primary screen, counter-screen for M1 PAM project, cell-based, Fluo-8 calcium fluorescence, full deck, 1536-well; 360,000 tested, 0.02% active; ATP EC20; 0% at ATP EC20, 100% at ATP max; AID 602247, 2012; activation, % at 3 µM;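 active = activation above the run cutoff, the mean activation of all test compounds plus 3 SD, cut at about 40% in these data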;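 also: peak over basal fluorescence ratio in a 140 s read after ATP addition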
M1 ag: human M1 muscarinic receptor agonists, primary screen, Fluo-8 calcium fluorescence, CHO-K1 cells, HTS. Muscarinic acetylcholine receptor M1 (Homo sapiens), P11229. CHO-K1 hM1, agonist mode; 0% DMSO, 100% acetylcholine EC100. activation, % at 3 µM. 360,000 tested, 0.33% active;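 active = activation above the run's mean compound activation plus 3 SD, cut at about 16% in these data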;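 also: peak over basal fluorescence ratio within a 140 s kinetic read after compound addition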
Target sequence (P11229 whole entry, looked up): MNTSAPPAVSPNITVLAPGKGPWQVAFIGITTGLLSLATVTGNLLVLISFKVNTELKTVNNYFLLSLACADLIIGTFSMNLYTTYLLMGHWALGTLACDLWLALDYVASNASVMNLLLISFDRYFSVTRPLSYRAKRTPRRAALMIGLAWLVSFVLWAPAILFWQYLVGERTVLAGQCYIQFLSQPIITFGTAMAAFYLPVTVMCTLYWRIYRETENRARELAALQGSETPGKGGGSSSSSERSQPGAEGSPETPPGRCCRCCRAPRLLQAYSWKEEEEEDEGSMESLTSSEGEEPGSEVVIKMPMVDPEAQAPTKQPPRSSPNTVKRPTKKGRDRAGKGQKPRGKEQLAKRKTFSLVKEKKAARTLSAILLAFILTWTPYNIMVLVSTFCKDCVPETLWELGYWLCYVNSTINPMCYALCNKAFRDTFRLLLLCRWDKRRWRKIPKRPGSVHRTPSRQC
CHO-K1 Ca ag: counter-screen for M1 agonists: effect in parental CHO-K1 cells. AID 602248, 2012. Fluo-8 calcium fluorescence; scaled to maximal ATP response, vehicle zero. activation, % at 3 µM. 360,000 tested, 0.48% active; in the data active = activation above about 15%;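 also: untransfected CHO-K1 host cells lacking M1 receptor as counterscreen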
CHRM1 PAM: human M1 muscarinic receptor positive allosteric modulators, primary screen, CHO-K1 cells, Fluo-8 calcium fluorescence, 1536-well; 360,000 tested, 0.088% active; CHO-K1 hM1, ACh EC20; 0% = ACh EC20, 100% = maximal ACh; activation, % at 3 µM; Muscarinic acetylcholine receptor M1 (Homo sapiens), P11229; AID 588819, 2011; in the data active = activation above about 19%, passing the limit was not always enough
CHO-K1 Ca antag: counter-screen for M1 antagonists: effect in parental CHO-K1 cells. 360,000 tested, 0.6% active. inhibition, % at 3 µM. ATP-induced calcium, Fluo-8 fluorescence;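 active = inhibition above a per-plate cutoff, the plate's mean sample inhibition plus 3 SD, cut at about 24% in these data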
CHRM1 antagonist: human M1 muscarinic receptor antagonists, primary screen, CHO-K1 cells, Fluo-8 calcium fluorescence, 1536-well; inhibition, % at 3 µM; AID 588852, 2011; 360,000 tested, 1.3% active; CHO-K1 hM1, ACh EC80 antagonist;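 active = percent inhibition above its own plate's cutoff, namely the mean of that plate's compound wells plus 3 SD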;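 also: peak over basal fluorescence ratio during 140 s after agonist addition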
Large screens that a line does not name were inactive. Compounds with a hit are over-represented: about 2.4% of the library has one in this group of screens.

O=C(COC(=O)c1ccc(Cl)nc1)NC(=O)c1ccccc1	none
CC(=O)c1cccc(NC(=O)c2cccc3c(-c4cccc(C(N)=O)c4)coc23)c1	none
N#CCCN1CCN(C(=S)c2ccc(-c3cc(Cl)ccc3Cl)o2)CC1	CHRM1 antagonist 30
Cc1ccc(S(=O)(=O)NCCC(=O)NC(C)c2ccccc2)cc1 (stereo unspecified)	none
Cc1ccc(NS(=O)(=O)c2ccc(C(=O)N3CCCC(C(F)(F)F)C3)cc2)cc1 (stereo unspecified)	M1 ag 45, CHO-K1 Ca ag 39
CCOC(=O)C1=C(c2ccccc2)c2ccc(OC)cc2N(S(=O)(=O)C(F)(F)F)C1C(=O)OCC (stereo unspecified)	none
O=C1c2cc(Cl)ccc2-c2c(O)cc(Cl)cc21	CHRM1 antagonist 35.7
CC(=O)Nc1ccc(C(=O)COC(=O)C2CC2)c(F)c1	CHO-K1 Ca antag 28
CCOC(=O)COn1c(SCC(=O)OCC)nc2ccccc2c1=O	CHO-K1 Ca antag 26
O=C1C2CSCN2C(=O)CN1CCCN1CCN(C(c2ccccc2)c2ccccc2)CC1 (stereo unspecified)	CHRM1 antagonist 62
Cc1ccc(S(=O)(=O)N(C)C)cc1NC(=O)COc1ccccc1C(=O)Nc1ccccc1	none
CCn1c(SCC(=O)c2ccccc2)nnc1-c1cccs1	CHO-K1 Ca antag 26
CCN(CC)S(=O)(=O)c1cccc(NC(=O)COC(=O)c2cc(=O)c3ccccc3o2)c1	none
COc1ccc(C(O)c2nc(-c3ccc(N(C)C)cc3)cs2)cc1 (stereo unspecified)	CHO-K1 Ca ag 24
CC(NC(=O)COC(=O)c1cc(Cl)nc(Cl)c1)c1ccccc1 (stereo unspecified)	CHO-K1 Ca ag 23
CC1=CC2=NC(=O)/C(=C/c3coc4ccc(Cl)cc4c3=O)C(=N)N2O1	M1 ag 29, CHO-K1 Ca ag 56, CHO-K1 Ca antag 27
Brc1ccc(-c2cnc3n2CCCC3)cc1	none
CCOC(=O)c1[nH]ncc1CN1CCCC(C(=O)c2ccc(C(C)(C)C)cc2)C1 (stereo unspecified)	CHRM1 antagonist 38
CCN(CC)C(=O)C1CCCN(Cc2ccccc2C(F)(F)F)C1 (stereo unspecified)	none
CC(=O)c1cccc(NC(=O)C(C)OC(=O)c2cccc(S(=O)(=O)N3CCN(C)CC3)c2)c1 (stereo unspecified)	M1 ag 68, CHRM1 antagonist 71
COc1ccc(N=C2C(=O)Nc3ccc(C)c(Br)c32)cc1	CHO-K1 Ca antag 25.8
O=C1C(=Cc2cn(-c3ccccc3)nc2-c2ccc(OCc3ccccc3)cc2)SC(=S)N1CCS(=O)(=O)O	none
CC1(c2ccc(OC(F)F)cc2)NC(=O)N(CC(=O)Nc2ccc(OC(F)F)cc2)C1=O (stereo unspecified)	M1 ag 36, CHO-K1 Ca ag 33, CHO-K1 Ca antag 28, CHRM1 antagonist 29
CCOC(=O)C1(C)CCCCCN1C(=O)/C=C/c1ccccc1 (stereo unspecified)	none
O=C1CCC(c2ccccc2)(C2CCN(Cc3ccccc3)CC2)C(=O)N1 (stereo unspecified)	CHRM1 antagonist 98
O=c1c2ccccc2nc(/C=C/c2cccc([N+](=O)[O-])c2)n1CCCO	CHO-K1 Ca antag 28
Cc1ccc(C(C)NC(=O)/C(C#N)=C\c2c(C)[nH]c3ccccc23)cc1 (stereo unspecified)	M1 ag 21
O=C1NC(Cc2ccc(O)cc2)c2nc3cc(F)c(F)cc3c(=O)n2-c2cc3ccccc3cc21 (stereo unspecified)	CHO-K1 Ca antag 35
Cc1cc(=O)[nH]c(SCC(=O)N2CCCCC2)n1	none
NC(=O)C1=C[C@@H](c2coc3ccccc3c2=O)C[C@@H](OCc2ccc(CO)cc2)O1	none
CCCNC(=O)c1ccccc1C(=O)NCCC	none
O=C(Nc1ccc(Nc2ccccc2)cc1)c1ccc(Br)o1	none
Cc1cccc(C(=O)OCC(=O)c2ccc3c(c2)NC(=O)CO3)c1	none
O=C(NCCCn1ccnc1)C1CCN(S(=O)(=O)c2ccc(F)cc2)CC1	none
CC(C)c1ccc(C2c3[nH]c4ccccc4c3C[C@H]3C(=O)N(c4ccccc4C(=O)N4CCC[C@H]4C(=O)O)C(=O)N23)cc1 (stereo partly specified)	CHO-K1 Ca antag 25
Oc1ccc(Cl)cc1C1=NNC(c2cccs2)C1 (stereo unspecified)	none
O=C(C[C@@H]1C/C=C\CCC(=O)O[C@H](c2ccccc2)CNC1=O)N[C@H](CO)Cc1ccccc1	M1 ag 18
CN(C)c1ccc(CN(C(=O)/C=C/c2ccccc2Cl)C2CCS(=O)(=O)C2)cc1 (stereo unspecified)	none
COc1ccc(F)cc1-c1cc(NC(C)=O)c2ncc(-c3cc(OC)c(OC)c(OC)c3)n2c1	none
CCOC(=O)/C=C/C(=O)Nc1ccc(Oc2ccccc2)cc1	CHO-K1 Ca antag 28
COc1ccc(N(C)S(=O)(=O)c2cccc(C(=O)Nc3ccc(-n4cnnn4)cc3)c2)cc1	CHRM1 antagonist 29
CCN(CC)S(=O)(=O)c1cccc(NC(=O)/C=C/c2cccc([N+](=O)[O-])c2)c1	CHO-K1 Ca ag 16
Cc1ccc(NS(=O)(=O)c2ccc3c(c2)CCC(=O)N3)cc1	none
CCCCC(=O)Nc1cccc(NC(=S)NC(=O)C(C)C)c1	none
CC(CCc1ccc(O)cc1)NCCC(c1ccccc1)c1ccccc1 (stereo unspecified)	CHRM1 antagonist 45
CC(=O)N[C@H]1C(O)O[C@H](CO)[C@@H](O)[C@@H]1O (stereo partly specified)	none
CC(C)(C)NC(=O)C(c1ccc(F)cc1)N(CCc1ccccc1)C(=O)c1ccn[nH]1 (stereo unspecified)	CHO-K1 Ca ag 15.4
O=C(Nc1ccc(N2CCOCC2)cc1)c1cccc(S(=O)(=O)N2CCCCCC2)c1	none
COC(=O)c1ccc(CN2CCC(Oc3cccc(C(=O)N4CCOCC4)c3)CC2)cc1	M1 ag 18.5, CHRM1 antagonist 83.9
CCN(CC)S(=O)(=O)c1cccc(C(=O)OCC(=O)c2ccc3c(c2)NC(=O)CO3)c1	CHO-K1 Ca ag 17
NN=C(c1ccccc1)c1ccccc1	none
CC(=O)c1cccc(NC(=O)c2ccc(S(=O)(=O)N3CCCC3)cc2)c1	CHRM1 antagonist 25
